Screening data (PubChem)
CHRM1 antagonist – human CHRM1 antagonism | P11229 | inhibition, % at 3 µM | CHO-K1 hM1, Fluo-8 calcium fluorescence, ACh EC80 antagonist | 360,000 tested, 1.3% active;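 active = percent inhibition above its own plate's cutoff, namely the mean of that plate's compound wells plus 3 SD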;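 note: peak over basal fluorescence ratio during 140 s after agonist addition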
Target sequence (P11229 whole entry, looked up): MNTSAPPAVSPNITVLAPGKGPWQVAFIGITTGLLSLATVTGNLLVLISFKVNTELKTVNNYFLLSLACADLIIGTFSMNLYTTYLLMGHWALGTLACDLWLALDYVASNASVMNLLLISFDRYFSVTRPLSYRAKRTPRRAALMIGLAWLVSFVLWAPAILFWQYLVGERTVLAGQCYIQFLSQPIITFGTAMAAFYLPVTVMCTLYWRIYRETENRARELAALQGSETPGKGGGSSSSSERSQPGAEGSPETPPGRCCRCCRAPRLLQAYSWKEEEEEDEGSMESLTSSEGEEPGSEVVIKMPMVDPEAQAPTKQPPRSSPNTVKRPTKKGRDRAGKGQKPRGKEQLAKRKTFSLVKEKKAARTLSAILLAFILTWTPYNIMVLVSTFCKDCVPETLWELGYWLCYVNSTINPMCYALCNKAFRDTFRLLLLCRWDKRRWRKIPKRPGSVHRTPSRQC
M1 PAM – potentiates human M1 receptor response to acetylcholine. P11229. CHO-K1 hM1, Fluo-8 calcium fluorescence, ACh EC20; 0% = ACh EC20, 100% = maximal ACh. activation, % at 3 µM. 360,000 tested, 0.088% active; in the data active = activation above about 19%, passing the limit was not always enough
M1 PAM parental – counter-screen for M1 PAMs: effect in parental CHO-K1 cells. ATP EC20, Fluo-8 calcium fluorescence; 0% at ATP EC20, 100% at ATP max. activation, % at 3 µM. 360,000 tested, 0.02% active;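 active = activation above the run cutoff, the mean activation of all test compounds plus 3 SD, cut at about 40% in these data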;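 note: peak over basal fluorescence ratio in a 140 s read after ATP addition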
M1 ag – activates human CHRM1 receptor | P11229 | CHO-K1 hM1, Fluo-8 calcium fluorescence, agonist mode; 0% DMSO, 100% acetylcholine EC100 | activation, % at 3 µM | 360,000 tested, 0.33% active;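 active = activation above the run's mean compound activation plus 3 SD, cut at about 16% in these data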;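 note: peak over basal fluorescence ratio within a 140 s kinetic read after compound addition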
CHO-K1 Ca ag – counter-screen for M1 agonists: effect in parental CHO-K1 cells; Fluo-8 calcium fluorescence; scaled to maximal ATP response, vehicle zero; activation, % at 3 µM; 360,000 tested, 0.48% active; in the data active = activation above about 15%;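 note: untransfected CHO-K1 host cells lacking M1 receptor as counterscreen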
CHO-K1 Ca antag – nonselective inhibitor or artifact in parental CHO-K1 cells; ATP-induced calcium, Fluo-8 fluorescence; inhibition, % at 3 µM; 360,000 tested, 0.6% active;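 active = inhibition above a per-plate cutoff, the plate's mean sample inhibition plus 3 SD, cut at about 24% in these data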
Large screens that a line does not name were inactive. A selection: hits, their analogues and other compounds. The true share with any hit is near 2.3%.

CC(C)(C)NC(=O)C1(C)CCC(=O)N1CC(F)(F)F (stereo unspecified)	CHO-K1 Ca antag 24
Cc1ccc(S(=O)(=O)N2CCOCC2)cc1NC(=O)COC(=O)CCOc1ccc(C(C)(C)C)cc1	CHO-K1 Ca ag 16
CN(C)CCOc1ccc2c(c1)Sc1ccccc1CC2=O	none
COc1ccc(C2CC(=O)C=C(O)C2)cc1 (stereo unspecified)	none
COc1ccc(-c2nc3c4ccccc4ccn3c2CC2CCCCC2)cc1OC	none
CCOc1ccc(OCCSc2nc3ccccc3[nH]2)cc1	none
S=C(NCCNC(=S)Nc1ccccc1Cl)Nc1ccccc1Cl	CHO-K1 Ca ag 16
O=C(/C=C1\NC2(CCCC2)Cc2ccccc21)C(=O)N/N=C/c1ccccc1O	none
CCOc1ccccc1NC(=O)COC(=O)c1cnc(C)cn1	none
Cc1ccc(NC(=O)Nc2ccc(F)cc2)cc1Cl	CHO-K1 Ca antag 25.8
Cc1cc(/C=C2/SC(=S)N(c3cccc(C(F)(F)F)c3)C2=O)c(C)n1-c1cccnc1	CHRM1 antagonist 43, CHO-K1 Ca antag 36
O=C(CSc1nc(C(F)(F)F)cc(=O)[nH]1)Nc1cccc2ccccc12	M1 PAM 24
O=C(CCN1C(=O)C2CC=CCC2C1=O)Nc1cccc(Cl)c1 (stereo unspecified)	none
COc1ccccc1CCNC(=O)C(=O)NCC1OCCN1S(=O)(=O)c1ccc(OC)c(OC)c1 (stereo unspecified)	none
O=C(NC(Cc1ccc2c(c1)OCO2)C(=O)NC(Cc1ccccc1)C(=O)O)c1ccccc1 (stereo unspecified)	CHO-K1 Ca antag 25
O=C(N=C1SCC(=O)N1c1ccccc1Cl)c1ccccc1	none
O=C(CCCN1C(=O)/C(=C/c2ccccc2OC(F)F)SC1=S)Nc1cccnc1	none
O=[N+]([O-])c1ccc(S(=O)(=O)N2CCN(C3CCN(Cc4ccccc4)CC3)CC2)cc1	none
COC(=O)c1[nH]c2ccccc2c1NC(=O)CN1CCN(c2cccc(OC)c2)C(C)C1 (stereo unspecified)	CHO-K1 Ca antag 28
COc1cccc(CCNC(=O)C2CCCN(c3ncnc4c3nc3n4CCCCC3)C2)c1OC (stereo unspecified)	none
Nc1nc(Cl)cc(N2CCC(c3cc(-c4ccc(Cl)cc4)n[nH]3)CC2)n1	CHRM1 antagonist 38, CHO-K1 Ca ag 21
CCN(C(=O)COC(=O)c1cc(Cl)ccc1OC)c1c(N)n(Cc2ccccc2)c(=O)[nH]c1=O	none
Cc1cc(OCC(=O)Nc2c(C(C)C)cccc2C(C)C)no1	none
O=c1[nH]c2ccccc2n1CCCN1CCCCC1	M1 ag 20.6
Cc1ccc(NC(=O)c2ccc3nc[nH]c3c2)cc1C	CHO-K1 Ca ag 18.3
Nc1cc(N)nc(SCCOc2ccccc2)n1	none
CC(C)(C)NC(=O)COC(=O)c1c2c(nc3ccccc13)CCC2	CHRM1 antagonist 31
COC(=O)/C=C/c1oc2ccccc2c1C	none
CCN(CC)C(=O)C1=C(C)N(Cc2ccc(OC)cc2)C(=O)C(CC(=O)NCCc2ccccn2)C1 (stereo unspecified)	none
O=C(CSc1nc2[nH]ncc2c(=O)n1-c1ccccc1)NCCc1ccccc1	CHO-K1 Ca ag 17
CCCNC(=O)C1(C)CCN(C(=O)c2ccc(OC)cc2OC)C1 (stereo unspecified)	none
O=c1oc2ccccc2c(Nc2cccc3ccccc23)c1[N+](=O)[O-]	CHO-K1 Ca antag 26
O=C(c1ccc(COc2ccc(Br)cc2)o1)N1N=C(C(F)F)CC1(O)C(F)F (stereo unspecified)	CHRM1 antagonist 33
Cn1c(N2CCN(C(=O)Nc3ccc(F)cc3)CC2)nc2ccccc21	none
Cc1ccc([N+](=O)[O-])c(OCCN2CCC(Cc3ccccc3)CC2)c1	CHRM1 antagonist 84
COCCn1c(SCC(=O)Nc2ccc3[nH]c(=O)[nH]c3c2)nc2ccccc21	CHRM1 antagonist 38
O=C1CC(c2ccsc2)Sc2ccccc2N1 (stereo unspecified)	CHO-K1 Ca ag 20
COc1ccccc1C(=O)Nc1nc(-c2ccc(S(=O)(=O)N3CCOCC3)cc2)cs1	CHRM1 antagonist 56.8
C=CCc1cc(Cl)ccc1OCCNCCCOC	none
CCCNC(=S)NC1CCCC1	CHRM1 antagonist 38
Cc1ncc(CN2CCCC(C(=O)Nc3ccc(-c4cccc(F)c4)cc3)C2)n1C (stereo unspecified)	CHRM1 antagonist 32
CC(C)Oc1cccc(C(=O)C2CCCN(Cc3cnc(N4CCCC4)s3)C2)c1 (stereo unspecified)	none
COc1cc(OC)c(OC)cc1CCC(C)NCCC(c1ccccc1)c1ccccc1 (stereo unspecified)	CHRM1 antagonist 74
CCc1ccc(NC(=O)c2cc(S(=O)(=O)N3CCCC3)c[nH]2)cc1	none
Cc1ccc(C(=O)N/C(=C\c2ccccc2)C(=O)NCCN2CCOCC2)cc1	none
Cc1ccccc1NC(=O)c1ccc(C)c(S(=O)(=O)NCc2cccnc2)c1	M1 ag 22
Cc1ccccc1OCCN1CCC(Cc2ccccc2)CC1	none
CC1=C(C)/C(=N\OS(=O)(=O)c2ccc(C)cc2)C=CC1=O	CHRM1 antagonist 31, CHO-K1 Ca antag 34
Cc1ccccc1COC(=O)CCCC1=NS(=O)(=O)c2ccccc2N1	M1 ag 23
Cc1ccc(NC(=S)Nc2ccc(OC(F)F)c(Cl)c2)cc1F	CHRM1 antagonist 24.5
COc1cc(CN2CCc3ccc(NC(=O)CCc4ccccc4OC)cc3C2)ccc1O	none
O=[N+]([O-])c1ccc(N2CCN(C(=S)Nc3ccc(F)cc3F)CC2)cc1	CHO-K1 Ca antag 24.3
CCN(CC(=O)Nc1cc(Cl)ccc1C)C(=O)C1CCN(c2ncnc3sc(C)c(C)c23)CC1	CHRM1 antagonist 37
CC(CCN1C(Nc2ccccc2)=NC[C@@H]1Cc1ccccc1)c1ccccc1 (stereo partly specified)	CHRM1 antagonist 36.7
O=C(c1cc(-c2ccco2)on1)N1CCc2ccccc2C1	M1 PAM 28
CCC(=O)c1ccc(OCC(=O)OCC(=O)Nc2cccc(S(=O)(=O)N3CCCC3)c2)cc1	none
CCN(Cc1ccccc1)c1ccc(/C=N/N2CCOCC2)cc1	CHO-K1 Ca antag 27
COc1cc(NC(=O)c2cccs2)c(C(=O)OCC(=O)c2cc(C)n(-c3ccc(F)cc3)c2C)cc1OC	CHO-K1 Ca ag 17
